“And” between values parts separate entries of the source, which are not always exact repeats. Equal values may be shown once. A number with no mark means an inactive call. Inconclusive results are not listed. The source made the active and inactive calls. Unless noted, calls come from the whole dose curve; as a rule, active = well fitted curve in the direction sought with a large enough effect in the repeat runs; inconclusive = weak or mixed curves; inactive = no such curve, though single readings can be large; an effect the other way counts as inactive or inconclusive.

Test [1] can be described thus: qHTS assay for small molecules that induce genotoxicity in human embryonic kidney cells expressing luciferase-tagged ATAD5 (AID 651632). Note: nearly all actives have a fitted effect of over 15% in size. The gist of the method: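 A rise in luciferase signal from ATAD5-tagged HEK293T cells marks genetic stress. Cells were exposed to compounds for 16 hr at 37C, 5% CO2, then luciferase was quantified after a 30 min room-temperature incubation with Amplite.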
On the technique in general: In qHTS, concentration-response curves come from the screen itself.

Test [2] can be described thus: qHTS assay for small molecule agonists of the p53 signaling pathway - cell viability (AID 651633; calls by dose curve;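 note: p53RE-bla HCT reporter cells with a stable beta-lactamase p53 reporter; series mostly up to about 83 µM; nearly all actives have a fitted effect of over 30% in size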). The gist of the method: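 p53RE-bla cells, seeded at 4,000 per well and rested 5 h at 37 C/5% CO2, received compounds in DMSO for 16 h at 37 C. CellTiter-Glo was then added, and luminescence was read after 30 min at room temperature to gauge cytotoxicity.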
Test [3] in a line: qHTS assay for small molecules that induce genotoxicity in human embryonic kidney cells expressing luciferase-tagged ATAD5 - cell viability (AID 651634; calls by dose curve; note: nearly all actives have a fitted effect of over 25% in size; note: potency is the fitted concentration of half-maximal effect). In short, it runs like this: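 Cytotoxicity counter-readout: after 15.5 hr compound treatment at 37C, live-cell protease activity in ATAD5-luciferase HEK293T cells measured by CellTiter-Fluor fluorescence, 30 min development at 37C.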

A short description of test [4]: qHTS assay for small molecule disruptors of the mitochondrial membrane potential - cell viability (AID 720634; calls by dose curve;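 note: human HepG2 liver cancer cells; series mostly up to about 83 µM; nearly all actives have a fitted effect of over 20% in size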). The gist of the method:
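Cytotoxicity was quantified from ATP content by CellTiter-Glo luminescence in the same wells as the MMP dye read-out. HepG2 (2,000 cells/well) were plated overnight and exposed to compounds for 1 hr at 37 C.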

A short description of test [5]: qHTS assay to test for compound auto fluorescence at 590 nm (red) in HepG2 cells (AID 720674). The gist of the method: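 Rose Bengal sodium served as the red fluorophore standard. HepG2 monolayers (overnight attachment, MEM with 10% FBS) were exposed to test compounds for 1 hr at 37 C and read at Ex 540/Em 590 nm.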
Test [6] in a line: qHTS assay to test for compound auto fluorescence at 535 nm (green) in HepG2 cells (AID 720675).
A short description of test [7]: qHTS assay to test for compound auto fluorescence at 460 nm (blue) in HEK293 cells (AID 720678). The gist of the method:
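Auto fluorescence in the blue band was quantified as triamterene equivalency. HEK293 cells were seeded at 2,000/well, dosed after a 4-5 hr attachment, and kept overnight at 37C before the 405/460 nm reading.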

Test [8] in a line: qHTS assay to test for compound auto fluorescence at 590 nm (red) in HEK293 cells (AID 720679). The gist of the method:
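Autofluorescence equivalency to Rose Bengal sodium, 540/590nm, in HEK293 cells exposed overnight to 23 nL compound per well.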

A short description of test [9]: qHTS assay for small molecule disruptors of the mitochondrial membrane potential (AID 720635). In short, it runs like this: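 HepG2 cells (2,000/well) attached overnight at 37C, then took compound for 1 hr at 37C, 5% CO2. Mito-MPS dye was added for 30 min; fluorescence was read at 490/535 nm (monomers) and 540/590 nm (aggregates).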
% is set by controls: 0 for no effect and ±100 for the full control effect.

For the compound `CCOCC(C)O` (stereo not drawn), the Potency entry in [1], in [2] and in [3] was “inactive” throughout. Moreover, the outcome in test [4], in test [5], in test [6], in test [7] and in [8] was inactive.
In the case of `O=S(=O)(O)c1cccc(S(=O)(=O)O)c1`, the Potency result in test [1], in [2] and in test [3] was “inactive” throughout. Also, the compound was classed as inactive in test [4], in test [5], in [6], in test [7] and in test [8].
For the compound `CCCCCCCCCC[N+](C)(C)[O-]`, the Potency result in test [1], in test [2] and in test [3] was “inactive” in each case. Moreover, the result in [4], in [5], in test [7] and in test [8] was inactive.
For the compound `COc1ccccc1OCC1CNC(=O)O1` (stereo not drawn), the Potency result in test [1], in [2], in test [3] and in test [9] was “inactive” each time. Also, the result in test [5], in test [6] and in test [7] was inactive.
For the compound `CCCc1ncc(C[n+]2ccccc2C)c(N)n1`, the Potency entry in test [1], in test [2] and in test [3] was “inactive” throughout. Besides, in test [4], the call was inactive. In test [5], the fluorescence, relative to Rose Bengal is -0.079% [at 18.6 µM]. Moreover, the fluorescence, % of fluorescein control in [6] is 0.0061% [at 18.6 µM]. In test [7], the fluorescence, % of triamterene was -0.0062% [at 18.6 µM]. Moreover, the fluorescence, % of fluorescent control in [8] is 0.0217% [at 18.6 µM].
For `CC(=O)N[C@H]1[C@H]([C@H](O)[C@H](O)CO)OC(C(=O)O)=C[C@@H]1N=C(N)N`, the Potency result in test [1], in test [2] and in test [3] was “inactive” throughout. The compound was classed as inactive in [4], in test [5], in test [6], in test [7] and in test [8].
Regarding `Cc1ccc(-c2ncc(Cl)cc2-c2ccc(S(C)(=O)=O)cc2)cn1`, the Potency result in test [1], in [2], in test [3] and in test [9] was “inactive” in each case. Also, the result in test [5], in [6], in [7] and in test [8] was inactive.
In the case of `FB(F)F`, the Potency entry in test [1], in [2] and in [3] was “inactive” each time. In addition, the result in [4], in test [5], in test [6], in test [7] and in [8] was inactive.
Consider `CCCCN(CCC(=O)OCC)C(C)=O`, for which the Potency entry in [1], in test [2] and in test [3] was “inactive” each time. For the same compound, the result in test [4], in [5], in test [6], in [7] and in [8] was inactive.
As to `Cc1ccccc1N=C(N)N=C(N)N`, the Potency entry in test [1], in [2] and in [3] was “inactive” in each case. Also, the compound was classed as inactive in [4], in [5], in [7] and in [8].
In the case of `Cc1ccc(C(=O)Nc2ccc(S(=O)(=O)O)c3cc(S(=O)(=O)O)cc(S(=O)(=O)O)c23)cc1NC(=O)c1cccc(NC(=O)Nc2cccc(C(=O)Nc3cc(C(=O)Nc4ccc(S(=O)(=O)O)c5cc(S(=O)(=O)O)cc(S(=O)(=O)O)c45)ccc3C)c2)c1`, the Potency result in test [1], in test [2] and in test [3] was “inactive” each time. The compound was called inactive in test [4], in [5], in test [7] and in test [8].
For `C=C[Si](OC(C)=O)(OC(C)=O)OC(C)=O`, the Potency result in test [1], in test [2] and in test [3] was “inactive” throughout. In addition, the compound was called inactive in test [4], in [5], in [6], in [7] and in test [8].
Consider `CC(C#N)(CCC(=O)O)N=NC(C)(C#N)CCC(=O)O` (stereo not drawn), for which the Potency result in test [1], in test [2], in [3] and in [9] was “inactive” each time. Further, the result in test [5], in test [6], in test [7] and in [8] was inactive.
For the compound `C=CCOCC(O)CO` (stereo not drawn), the Potency result in test [1], in test [2] and in test [3] was “inactive” in each case. Besides, the call in [4], in test [5], in test [6] and in [7] was inactive.
For `CC(=O)O[C@@]12CO[C@@H]1C[C@H](O)[C@@]1(C)C(=O)[C@H](O)C3=C(C)[C@@H](OC(=O)[C@H](O)[C@@H](NC(=O)OC(C)(C)C)c4ccccc4)C[C@@](O)([C@@H](OC(=O)c4ccccc4)[C@H]21)C3(C)C`, the Potency entry in test [1] and in [2] was “inactive” each time. In addition, the Potency in [3] is 11.9 nM (active) and 8.4 nM (active). Moreover, the call in test [4], in [5] and in [7] was inactive.
Consider `NCCCC(N)(C(=O)O)C(F)F` (stereo not drawn), for which the Potency result in [1], in test [2] and in test [3] was “inactive” each time. The outcome in [4], in test [5], in test [6], in test [7] and in test [8] was inactive.
For `CCNS(=O)(=O)c1ccc(C)cc1`, the Potency entry in test [1], in [2], in test [3] and in test [9] was “inactive” each time. Besides, the call in test [5], in test [6], in test [7] and in test [8] was inactive.
As to `NS(=O)(=O)Cc1noc2ccccc12`, the Potency result in test [1], in [2] and in [3] was “inactive” in each case. In addition, the outcome in [4], in [5], in test [6], in test [7] and in test [8] was inactive.
For the compound `CC(=O)C1CCCCC1=O` (stereo not drawn), the Potency entry in test [1], in [2] and in test [3] was “inactive” in each case. The outcome in [4], in test [5], in test [6], in test [7] and in test [8] was inactive.
For `CCCCOCCOC(=O)COc1cc(Cl)c(Cl)cc1Cl`, the Potency result in test [1], in test [2] and in test [3] was “inactive” each time. For the same compound, the outcome in test [4], in test [5], in test [6], in test [7] and in [8] was inactive.
For the compound `COc1c(N2CCNC(C)C2)c(F)cc2c(=O)c(C(=O)O)cn(C3CC3)c12` (stereo not drawn), the Potency result in test [1], in test [2], in test [3] and in [9] was “inactive” each time. For the same compound, the compound was classed as inactive in test [5], in [6], in test [7] and in [8].
As for `CC[N+](CC)(CC)CCOc1cccc(OCC[N+](CC)(CC)CC)c1OCC[N+](CC)(CC)CC`, the Potency result in [1], in test [2] and in test [3] was “inactive” each time. Moreover, the call in test [4], in [5], in test [7] and in test [8] was inactive.
In the case of `OCCCCCO`, the Potency entry in test [1], in [2] and in test [3] was “inactive” each time. Also, the compound was called inactive in [5], in [6] and in test [7].
For `CCCCCCC1CCC(=O)O1` (stereo not drawn), the Potency entry in test [1], in [2] and in test [3] was “inactive” each time. Also, the compound was classed as inactive in test [5], in test [6], in [7] and in test [8].
As for `CC(C)c1ccc2ncccc2c1`, the Potency result in [1] and in [3] was “inactive” in each case. The outcome in [4], in test [5], in [6], in test [7] and in test [8] was inactive.
As to `COC(=O)C1=C(C)NC(C)=C(C(=O)OC(C)C)C1c1cccc2nonc12` (stereo not drawn), the Potency result in [1] and in test [2] was “inactive” in each case. In addition, the compound was classed as inactive in test [4]. In test [5], the fluorescence, relative to Rose Bengal is 0.351% [at 18.6 µM]. Besides, the fluorescence, % of fluorescein control in [6] is 0.024% [at 18.6 µM]. Besides, the fluorescence, % of triamterene in test [7] was -0.009% [at 18.6 µM]. In addition, the fluorescence, % of fluorescent control in test [8] is 0.0072% [at 18.6 µM].
Turning to `Cc1ccc(C(=O)c2ccc(CC(=O)O)n2C)cc1`, the Potency result in [1], in [2] and in test [3] was “inactive” each time. In [5], the fluorescence, relative to Rose Bengal is 0.352% [at 18.6 µM]. The fluorescence, % of fluorescein control in test [6] was 0.0458% [at 18.6 µM]. Also, the fluorescence, % of triamterene in test [7] was -0.184% [at 18.6 µM]. For the same compound, the fluorescence, % of fluorescent control in test [8] was 0.256% [at 18.6 µM].
With `CC1=C(C/C=C(\C)CCC[C@H](C)CCC[C@H](C)CCCC(C)C)C(=O)c2ccccc2C1=O`, the Potency result in test [1], in test [2] and in test [3] was “inactive” throughout. The compound was called inactive in [5], in test [6] and in test [7].

Source of the values: PubChem BioAssay (Tox21).
